# rCAG RNA binder = binders of r(CAG) RNA repeats, primary screen, biochemical, fluorescence; r(CAG) RNA repeat, TO-PRO-1 dye displacement fluorescence; inhibition, % at 3 µM; 1.3% of 370,000 active;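 active = inhibition above the plate cutoff, the mean of all test compounds on that plate plus 3 SD, cut at about 35% in these data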;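 note: 0% = DMSO alone and 100% = 100 µM mitoxantrone as full dye displacement; higher means more dye released from RNA so lower well fluorescence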
# MsrA act = bovine MsrA enzyme activators, primary screen, biochemical, absorbance, HTS; Methionine sulfoxide reductase A (Bos taurus); purified bovine MsrA, absorbance read-out; activation, % at 10.6 µM; 0.3% of 360,000 active; in the data active = activation above about 7.5%;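 note: 0% = vehicle and 100% = reference activator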
# NadD block = inhibitors of S. aureus NadD, primary screen, biochemical, colorimetric, uHTS; AID 602399, 2012; 0.78% of 360,000 active; purified NadD enzyme, colorimetric absorbance read-out; inhibition, % at 20 µM; in the data active = inhibition above about 26%
# MsrA inhibitor = bovine MsrA enzyme inhibitors, primary screen, biochemical, absorbance, HTS; Methionine sulfoxide reductase A (Bos taurus); purified bovine MsrA, absorbance read-out; inhibition, % at 15.5 µM; 0.75% of 360,000 active; AID 651718, 2012;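 note: 0% = vehicle wells with enzyme and 100% = reference inhibitor wells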
# MsrA conf = bovine MsrA inhibitors, retest, confirmation, biochemical, absorbance, HTS. shares compounds with MsrA inhibitor. 41% of 2,300 active. inhibition, % at 15.5 µM. purified bovine MsrA, absorbance read-out;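 note: coupled to thioredoxin reductase with NADPH and selenocystamine and DMSO as substrate; 0% = vehicle only and 100% = full effect of reference inhibitor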
# * = called active by the depositor; / = no result shown. Shown are actives, neighbours in structure and some others; about 2.7% of the full set was active somewhere. Cut-off read from the data, not from the text of the source, unless noted: active = inhibition above about 4.5%; inactive = the rest.
SMILES,rCAG RNA binder,MsrA act,NadD block,MsrA inhibitor,MsrA conf
CC(/C=N/NC(=O)c1sc(N)nc1C)=C\c1ccccc1,5,-4,-1,6.7*,4
CCOC(=O)/C(C#N)=C1/C=CN(Cc2ccccc2)C=N1,0,-5,12,7.4*,5.7*
CC1=CC(=C(C#N)C#N)C=C(C)N1CCN1CCNCC1,0,-6,-6,6.5*,7.9*
O=C(O)c1cc(-c2ccc(/C=N/N3C(=O)C4C5C=CC(C6CC56)C4C3=O)o2)ccc1Cl (centres undefined),8,-4,6,5.4*,7.8*
CCCCCC(=O)NC1CCCCN(Cc2ccc(C)cc2)C1=O (centres undefined),-1,/,/,/,/
O=C(O)c1ccc(NC2=C(n3nnc4ccccc43)C(=O)c3ccccc3C2=O)cc1,1,-1,-1,58*,53*
O=C(O)[C@H](Cc1ccccc1)Nc1ccc([N+](=O)[O-])cn1,-1,-3,-7,4.8*,3
COc1ccc(NC(=O)c2ccccc2-c2ccccc2C(=O)O)cc1,2,-3,-5,3,/
Cc1c(C(=O)N2CCOCC2)sc(NC(=O)c2ccc3c(c2)OCO3)c1C#N,4,-5,9,5.0*,4
CN(C)c1ccc(/C=N/N2C(=S)SC(C)(C)C2N(O)C(=O)Nc2ccc([N+](=O)[O-])cc2)cc1 (centres undefined),8,-10,20,6.1*,2
Cc1c(NC(=O)C(C)OC(=O)CCOc2ccccc2)c(=O)n(-c2ccccc2)n1C (centres undefined),-4,-5,-6,1,/
O=C1N/C(=N/O)S/C1=C\c1ccccc1-n1cccn1,5,-5,-7,4.7*,3
CC1=C(C(=O)OC(C)C)C(c2ccc(Cl)cc2)n2c(s/c(=C\c3ccc(OCC(=O)O)cc3)c2=O)=N1 (centres undefined),27,-3,18,1,/
Cc1cc(Cl)ccc1C(O)c1ncc(-c2cccc3ccccc23)[nH]1 (centres undefined),4,-6,7,0,/
COc1ccc(-c2cc3ccc(OC(C)C(=O)O)cc3oc2=O)cc1 (centres undefined),9,-7,2,5.7*,4
COC(=O)[C@]12C[C@H](CC(=O)N3CCCC3)C(=O)N(CCC3=CCCCC3)C1=C[C@H](C(C)(C)C)O[C@@H]2C,0,/,/,1,/
COc1cc2c(cc1CNC[C@H]1O[C@@H](n3ccc(N)nc3=O)[C@H](O)[C@@H]1O)OCO2,2,-3,3,2,/
Cc1ccc(S(=O)(=O)Nc2nc3ccc(N)cc3s2)cc1,11,0,-2,3,/
COC(=O)c1ccc(CNc2ccc(C(C)=O)cc2)cc1,5,-4,-5,1,/
CC(=O)C1=C(C)NC2=C(C(=O)c3ccccc32)C1c1ccccc1 (centres undefined),3,-5,-5,0,/
COc1ccc(C(=O)NCCSCc2ccccc2)cc1OC,-6,-1,1,0,/
COc1cc(/C=N/NC(=O)c2ccc(CSc3nncn3C)cc2)cc(OC)c1O,-5,-10,-3,5.0*,4
COC(=O)CCC(C)C1CCC2C3CCC4CC(O)CCC4(C)C3=CC(=O)C12C (centres undefined),0,0,-1,-2,/
Cc1cc(C)n(-c2ccc(C)c(Cl)c2)n1,0,-2,7,0,/
O=C(Nc1ccc(C(=O)O)cc1)/C(=C\c1ccc2c(c1)OCO2)NC(=O)c1ccco1,1,-8,5,7.4*,5.0*
SMILES,rCAG RNA binder,MsrA act,NadD block,MsrA inhibitor,MsrA conf
Cc1cc(C(=O)COC(=O)c2ccccc2O)c(C)n1CC1CCCO1 (centres undefined),-1,-2,-5,0,/
O=C(O)CSc1cc(NS(=O)(=O)c2cccc([N+](=O)[O-])c2)c2ccccc2c1O,27,3,9,20*,-1
O=c1n(Cc2ccccc2)c(O)c2n1Cc1ccccc1N=C2c1ccc(C(F)(F)F)cc1,4,-2,4,0,/
CC(=O)NN1C(=O)/C(=C2/Sc3ccccc3N2C)SC1=S,0,-4,-1,0,/
CCOC(=O)c1cc(C(=O)c2cc(F)ccc2O)coc1=N,-1,-4,2,4,/
O=C(O)c1cccc(Cn2c(Cl)c(/C=N/NC(=O)c3cc4ccccc4cc3O)sc2=O)c1,77*,-6,12,4.9*,5.6*
NC(=N\N=Cc1ccco1)/C(N)=N/N=Cc1ccco1,8,0,4,4.8*,6.4*
Cc1ccn2c(=O)c(NC(=O)COc3ccccc3)c(C)nc2c1,-4,-8,-6,4.9*,3
O=C(CCc1nnc(Cc2c[nH]c3ccccc23)o1)NC(C1CC1)C1CC1,1,-10,-3,-1,/
Cc1ccc(Nc2ccc([N+](=O)[O-])nc2[N+](=O)[O-])cc1,1,-7,-5,5.3*,5.0*
CCOc1ccc(NC(=O)CSc2nnnn2C2CC2)cc1S(=O)(=O)N1CCCC1,6,-7,-5,0,/

# From PubChem
